A selection: hits, their analogues and other compounds. The true share with any hit is near 9.9%.
SW480 rereplic – induces DNA re-replication in SW480 colon adenocarcinoma cells | AID 624297 | Potency, µM (top dose mostly 46.1 µM), for the others: top-dose re-replication activation, usual class: activators | 340,000 compounds, 1.8% hits | SW480 DNA re-replication, Hoechst DNA content imaging, 48 h; note: potency is the fitted concentration of half-maximal effect; % of control where 0% means no effect; nearly all actives have a fitted effect of over 55% in size
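SW480 cells exposed to compounds for 48 hr at 37 C, 5% CO2, then Hoechst-stained 40 min. Nuclear DNA content imaged by fluorescence scanning (405 nm excitation, 500-530 nm emission); re-replication scored as increased high-intensity nuclei.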
KB-3-1 tox – KB-3-1 parental cell cytotoxicity | KB-3-1 viability, CellTiter-Glo ATP luminescence, 72 h | Potency, µM (top dose mostly 46.1 µM), most hits filed as cytotoxic | 400,000 compounds, 1.4% hits | AID 1347075; note: potency is the fitted concentration of half-maximal effect; % is set by controls: 0 for no effect and ±100 for the full control effect; nearly all actives have a fitted effect of over 60% in size
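Cytotoxicity measured as CellTiter-Glo luminescence after 72 h at 37 C. Compound titrations were pinned onto drug-naive KB-3-1 parental adenocarcinoma cells grown in DMEM with 10% FBS, and normalized data fitted to concentration-response curves.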
IL1B secr inh – blocks inflammasome-driven IL-1 beta release | THP-1 LPS/ATP IL-1B secretion, AlphaLISA, 16 h; hits give low values | activity change, % at 57.5 µM | 360,000 compounds, 4.7% hits | AID 743279; in the data active = activity change below about -50%; inconclusive = mostly about -30% to -49%; note: % is set by controls: 0 for no effect and ±100 for the full control effect
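Secreted IL-1B measured by AlphaLISA bead assay after 16 h compound exposure of THP-1 cells; compounds (final up to 57.5 uM) added 1 h before LPS (250 ng/mL) and ATP (1.25 mM) stimulation; lower signal means less secretion.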
MCF10A rereplic – induces DNA re-replication in MCF 10a normal breast cells; MCF 10A DNA re-replication, Hoechst nuclear intensity, 48 h; 350,000 compounds, 2.9% hits; Potency, µM (series often up to 46.1 µM), for inactives: at the highest dose activity, positive = re-replication, usual class: activators; note: potency is the fitted concentration of half-maximal effect; % of control where 0% means no effect; nearly all actives have a fitted effect of over 50% in size
KB-V1 MDR tox – KB-V1 MDR subline cytotoxicity | 400,000 compounds, 3.4% hits | AID 1347076 | KB-V1 MDR cells viability, CellTiter-Glo, 72 h | Potency, µM (titrated, usually from 46.1 µM), hits mostly cytotoxic; note: potency is the fitted concentration of half-maximal effect; % is set by controls: 0 for no effect and ±100 for the full control effect; nearly all actives have a fitted effect of over 60% in size
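KB-V1 MDR subline cells in DMEM (phenol-red free, 10% FBS) exposed to compounds in qHTS concentration series for 72 h at 37 degrees C. Viability read by CellTiter-Glo luminescence; concentration-effect curves fitted after normalization and correction.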
* marks the source's active call; other numbers are inactive results; ! = a repeat was not active. Unless noted, calls come from the whole dose curve; as a rule, active = well fitted curve in the direction sought with a large enough effect; inconclusive = small, poorly fitted or top-dose-only effect, or another doubt; inactive = no such curve, though single readings can be large; an effect the other way counts as inactive or inconclusive.

What do the screens show for `COC(=O)[C@H]1[C@H](c2ccccc2)[C@H](C(=O)OC)O[C@H]1c1ccccc1`?
SW480 rereplic: -141.4%; KB-3-1 tox: inactive; IL1B secr inh: 14.7; MCF10A rereplic: 0.4%; KB-V1 MDR tox: inactive

What do the screens show for `CCn1c(SCc2ccccc2)nnc1-c1nonc1NC(C)=O`?
KB-3-1 tox: inactive; KB-V1 MDR tox: inactive

How did COc1cc([N+](=O)[O-])ccc1NC(=S)NNC(=O)CCC(=O)Nc1ccccc1Cl do in these assays?
SW480 rereplic: 0.1%; KB-3-1 tox: inactive; IL1B secr inh: 12.2; MCF10A rereplic: 5.0%; KB-V1 MDR tox: inactive

Results for CC(=O)c1sc(N/N=C/c2cccc([N+](=O)[O-])c2)nc1C ?
SW480 rereplic: 11.1%; KB-3-1 tox: inactive; IL1B secr inh: -22.6; MCF10A rereplic: 16.7%; KB-V1 MDR tox: inactive

How did CCOC(=O)c1c(NC(=O)CSc2nnc(Cc3ccccc3)o2)sc(C(C)=O)c1C do in these assays?
SW480 rereplic: -3.6%; KB-3-1 tox: inactive; IL1B secr inh: -22.5; MCF10A rereplic: 11.0%; KB-V1 MDR tox: 18.4µM*

Results for COc1ccc(/C=C/C(=O)Nc2cccc(S(=O)(=O)N3CCOCC3)c2)cc1OC ?
SW480 rereplic: inconclusive; KB-3-1 tox: inactive; IL1B secr inh: 9.8; MCF10A rereplic: 8.8%; KB-V1 MDR tox: inactive

Results for COc1ccc(NC(=O)C(=O)NCC(c2ccco2)N2CCc3ccccc32)cc1 (stereo not given) ?
SW480 rereplic: inconclusive; KB-3-1 tox: inconclusive; IL1B secr inh: -1.5; MCF10A rereplic: 21.7%; KB-V1 MDR tox: inconclusive

Results for N#CC1=C(N)Oc2c(ccc3ccccc23)C1c1ccsc1 (stereo not given) ?
SW480 rereplic: inconclusive; KB-3-1 tox: 6.51µM*; IL1B secr inh: 13.1; MCF10A rereplic: inconclusive; KB-V1 MDR tox: inconclusive

How did O=C(Cc1cc(=O)[nH][nH]1)N/N=C/c1c(Cl)cccc1Cl do in these assays?
SW480 rereplic: 7.1%; KB-3-1 tox: inactive; IL1B secr inh: -100.0*!; MCF10A rereplic: inconclusive; KB-V1 MDR tox: inconclusive

What do the screens show for `CCOC(=O)c1c(NC(=O)COC(=O)c2ccccc2NC)sc(C(=O)N(C)C)c1C`?
SW480 rereplic: 16.5%; KB-3-1 tox: inactive; IL1B secr inh: -79.2*; MCF10A rereplic: 11.3%; KB-V1 MDR tox: inconclusive

What do the screens show for `Cc1cc2c3c(c1C)C1(C(=O)N3C(C)(C)CC2C)C(C#N)=C(N)Oc2cc(O)ccc21` (stereo not given)?
SW480 rereplic: 8.8%; KB-3-1 tox: inactive; IL1B secr inh: -61.9*; MCF10A rereplic: 13.0%; KB-V1 MDR tox: inactive

What do the screens show for `COc1ccc(-c2nn(CC(=O)NCCc3ccccc3)c(=S)n2C)cc1`?
SW480 rereplic: -3.7%; KB-3-1 tox: inconclusive; IL1B secr inh: -4.4; MCF10A rereplic: 14.9%; KB-V1 MDR tox: 16.4µM*

How did CCOc1ccc2nc(C)cc(Nc3cccc([N+](=O)[O-])c3)c2c1 do in these assays?
SW480 rereplic: inconclusive; KB-3-1 tox: inactive; IL1B secr inh: -117.9*; MCF10A rereplic: 18.4µM*; KB-V1 MDR tox: 14.6µM*

What do the screens show for `Cc1ccc2oc(C(=O)NCc3ncc(C)[nH]3)c(C)c2c1`?
SW480 rereplic: 16.4µM*; KB-3-1 tox: 10.3µM*; IL1B secr inh: -9.9; MCF10A rereplic: inconclusive; KB-V1 MDR tox: inconclusive

Results for CC(=O)c1cccc([N+](=O)[O-])c1 ?
SW480 rereplic: -5.5%; KB-3-1 tox: inactive; IL1B secr inh: 5.1; MCF10A rereplic: 6.5%; KB-V1 MDR tox: inactive

What do the screens show for `Cc1c(C(=O)OC2CCCCC2)[nH]c2c1C(=O)CC(c1ccccc1Cl)C2` (stereo not given)?
KB-3-1 tox: 4.11µM*; KB-V1 MDR tox: inconclusive

What do the screens show for `COC(=O)c1nnn(CC(=O)NC(=O)Nc2ccccc2)c1C(=O)OC`?
SW480 rereplic: -0.1%; KB-3-1 tox: inactive; IL1B secr inh: -70.1*; MCF10A rereplic: inconclusive; KB-V1 MDR tox: inactive

Results for CCOC(=O)c1nnn(-c2nonc2N)c1CS(=O)(=O)c1ccccc1 ?
SW480 rereplic: -21.0%; KB-3-1 tox: inactive; IL1B secr inh: 11.4; MCF10A rereplic: inconclusive; KB-V1 MDR tox: inactive

Results for CC(=O)c1cccc(N(CC(=O)NC2CCCCC2)C(=O)Cn2nnc(-c3ccccc3)n2)c1 ?
SW480 rereplic: -1.1%; KB-3-1 tox: inactive; IL1B secr inh: 7.8; MCF10A rereplic: 3.6%; KB-V1 MDR tox: inactive

Results for COCCSc1ccccc1C(=O)N1CCCC(C)C1 (stereo not given) ?
SW480 rereplic: -1.4%; KB-3-1 tox: inactive; IL1B secr inh: -8.9; MCF10A rereplic: -4.6%; KB-V1 MDR tox: inactive

How did CC1=C(C(=O)N(C(C)C)C(C)C)CC(CC(=O)NCc2cccs2)C(=O)N1Cc1ccccc1 (stereo not given) do in these assays?
KB-3-1 tox: inactive; IL1B secr inh: -21.3; KB-V1 MDR tox: inactive

How did O=C(CCCN1CCN(c2ccccc2)CC1)c1ccc(F)cc1 do in these assays?
KB-3-1 tox: inactive; IL1B secr inh: 1.6; KB-V1 MDR tox: inactive

What do the screens show for `COC(=O)C1=C(C)N(Cc2ccccc2)C(=NCCc2c[nH]c3ccccc23)N[C@H]1c1cccc(C(F)(F)F)c1`?
SW480 rereplic: inconclusive; KB-3-1 tox: inconclusive; IL1B secr inh: -50.3*; MCF10A rereplic: 8.8%; KB-V1 MDR tox: inconclusive

Results for CC(C)Cn1nc(C(=O)NCc2ccccc2CN2CCCC2)c2ccccc2c1=O ?
SW480 rereplic: -0.1%; KB-3-1 tox: inactive; IL1B secr inh: inconclusive; MCF10A rereplic: 1.5%; KB-V1 MDR tox: 5.8µM*

Results for Cc1cccc2c(N)c3c(nc12)N(C)CC3 ?
SW480 rereplic: 0.4%; KB-3-1 tox: inactive; IL1B secr inh: -0.3; MCF10A rereplic: 14.2%; KB-V1 MDR tox: inactive

Results for CNC(=O)c1[nH]nc2c1CCc1ccccc1-2 ?
SW480 rereplic: -0.2%; KB-3-1 tox: inactive; IL1B secr inh: -16.6; MCF10A rereplic: -22.8%; KB-V1 MDR tox: inactive

What do the screens show for `C[C@@]12C(=O)Nc3ccc(Br)cc3C(=O)N1[C@H]1c3cc(Cl)ccc3OC[C@@H]1[C@@H]2c1ccccc1`?
SW480 rereplic: 8.2%; KB-3-1 tox: inactive; IL1B secr inh: -15.7; MCF10A rereplic: 8.6%; KB-V1 MDR tox: inactive

What do the screens show for `COc1cc(C2=NOC(C(=O)NCc3ccco3)C2)cc(OC)c1OC` (stereo not given)?
SW480 rereplic: inconclusive; KB-3-1 tox: inactive; IL1B secr inh: 37.5; MCF10A rereplic: inconclusive; KB-V1 MDR tox: 2.91µM*

What do the screens show for `CCOC(=O)C1=C(NC(=S)NC(=O)c2ccccc2)c2ccccc2CC1C(C)C` (stereo not given)?
SW480 rereplic: inconclusive; KB-3-1 tox: inconclusive; IL1B secr inh: -18.8; MCF10A rereplic: inconclusive; KB-V1 MDR tox: inconclusive

Results for Cc1ccc(-c2cc3nc(-c4ccccc4)cc(N4CCOCC4)n3n2)cc1 ?
SW480 rereplic: inconclusive; KB-3-1 tox: inactive; IL1B secr inh: -14.5; MCF10A rereplic: 16.4µM*; KB-V1 MDR tox: inactive

Results for COc1cc(C2Sc3ccccc3NC3=C2C(=O)OC3)cc(OC)c1OC (stereo not given) ?
SW480 rereplic: inconclusive; KB-3-1 tox: 23.1µM*; IL1B secr inh: 36.3; MCF10A rereplic: inconclusive; KB-V1 MDR tox: inactive

High-throughput results: PubChem, National Center for Advancing Translational Sciences (NCATS)
